Among the data in PubChem BioAssay (NCATS) are Potency values, retold here.

Where “and” joins values, the source holds several entries; their conditions need not be identical. Equal entries are not always repeated. Results filed as inconclusive are left out. Where a call stands in place of a potency, no number is given. Calls of active or inactive are those of the source. The call rests on the fitted dose curve; in most records, active means well fitted cell-killing curve with a large enough effect; inconclusive means small, poorly fitted or top-dose-only effect; inactive means no such curve, though single readings can be large or run the other way.
Potency means the concentration at half of the fitted maximal effect.

This assay can be described thus: qHTS of pediatric cancer cell lines to identify multiple opportunities for drug repurposing: Confirmatory screen for BT-37 cells (AID 1347117). Further: nearly all actives have a fitted effect of over 55% in size. The note with it: BT-37 pediatric cancer cells, viability; series mostly up to 45.9 µM. An excerpt:
Drug repurposing or repositioning has been offered as a strategy for drug development in oncology programs. This approach has special potential for childhood cancers and other rare or orphan diseases, where the expected return on new drug development has been a disincentive to pharmaceuticals.
In this project we exploit the poly-pharmacology of drugs to discover new indications via phenotypic screening of a panel of 19 well-characterized cell lines derived from solid tumors seen in children and adolescents. The goal is to identify approved drugs with previously unrecognized anticancer properties that has the potential to reveal new mechanisms and biological processes involved in carcinogenesis or drug resistance. We employed a titration-based paradigm (quantitative high-throughput screening or qHTS), where all compounds were tested at multiple concentrations for their effect on cell viability. Concentration-response curves (CRCs) were derived directly from the primary screen, and both potency and efficacy values were used to identify compounds with robust bioactivity profiles. We screened the NIH Chemical Genomics Center (NCGC) Pharmaceutical Collection (NPC) and Mechanism Interrogation Plate (MIPE) small molecule collections of approved and investigational compounds against these cell lines; and measured metabolically active cells after 48 hours of compound treatment as a proxy for cell viability.
Assay Submitter: Nathalia J. Martinez, National Center for Advancing Translational Sciences, National Institutes of Health, Rockville, MD, USA; email: natalia.martinez@nih.gov
[1] Shen, M et al. Quantitative high-throughput phenotypic screening of pediatric cancer cell lines identifies multiple opportunities for drug repurposing. Oncotarget 2017 Dec 19;9(4):4758-4772. PMID 29435139.
The cells were obtained from University of North Carolina (UNC), Pediatric Preclinical Testing Program (PPT), and Coriell Institute (CI).
qHTS cell viability assay:
Cells were assayed in growth media at a density of 500-1,000 cells/well. Five microliters of cells were dispensed into 1,536-well, white, solid-bottom, TC-treated plates (Greiner Bio One) using a multidrop dispenser and incubated at 37 degrees C, 5% CO2, under a humidified atmosphere for 5 hours. Twenty-three nanoliters of compounds and controls (neutral control DMSO or positive control bortezomib at final concentration of 2.3 µM) were subsequently transferred by Kalypsys pintool. For primary screens, the MIPE collection was tested at 11-point dilutions (final concentrations range from 0.78 nM to 46 µM) and the NPC collection at 8-point dilutions (final concentrations range from 0.59 nM to 46 µM). Compounds tested in follow-up screens were assayed at 11-point dilutions. Cells were incubated for 48 hours, followed by addition of 3 µL of CellTiter-Glo (Promega). After a 15 min incubation at room temperature, samples were analyzed for luminescence intensity using a ViewLux High-throughput CCD imager equipped with clear filters.
(In general: qHTS replaces the single test concentration by a dilution series.)
In the case of `CO[C@@]12[C@H](COC(N)=O)C3=C(C(=O)C(C)=C(N)C3=O)N1C[C@@H]1N[C@@H]12`, the Potency was 0.737 µM (active).
Next, `CC1CC2C3CCC4=CC(=O)C=C[C@]4(C)[C@@]3(F)[C@@H](O)C[C@]2(C)[C@@]1(O)C(=O)CO` (stereo partly specified): “inactive”.
As for `Nc1[nH]c(=O)ncc1F`, the entry is “inactive”; as for `CN(C)c1ccc(C(=C2C=CC(=[N+](C)C)C=C2)c2ccc(N(C)C)cc2)cc1`, 1.17 µM (active); as for `CNNCc1ccc(C(=O)NC(C)C)cc1`, “inactive”.
As for `CCC(=O)O[C@]1(C(=O)SCF)[C@H](C)C[C@H]2[C@@H]3C[C@H](F)C4=CC(=O)C=C[C@]4(C)[C@@]3(F)[C@@H](O)C[C@@]21C`, the entry is “inactive”; as for `CCOC(=O)[C@H](CCc1ccccc1)N[C@H]1CS[C@H](c2cccs2)CN(CC(=O)O)C1=O`, “inactive”.
Consider `C[C@@H](CN1CC(=O)NC(=O)C1)N1CC(=O)NC(=O)C1`, for which the Potency entry is “inactive”.
Next, `CC(C)NCC(O)c1ccc(NS(C)(=O)=O)cc1` (stereo unspecified): “inactive”; `CNS(=O)(=O)CCc1ccc2[nH]cc(C3CCN(C)CC3)c2c1`: “inactive”.
Next, `Cn1nnc2c(C(N)=O)ncn2c1=O`: “inactive”; `COc1cc2nc(N3CCCN(C)CC3)nc(NC3CCN(Cc4ccccc4)CC3)c2cc1OC`: 20.8 µM (active); `Nc1nc(=S)c2[nH]cnc2[nH]1`: 3.29 µM (active) and 2.93 µM (active).
`C[C@@H]1C[C@H]2[C@@H]3CCC4=CC(=O)C=C[C@]4(C)[C@@]3(Cl)[C@@H](O)C[C@]2(C)[C@@]1(OC(=O)c1ccco1)C(=O)CCl`: the Potency is 0.369 µM (active).
On to `CC(C)C[C@H](NC(=O)[C@H](CCc1ccccc1)NC(=O)CN1CCOCC1)C(=O)N[C@@H](Cc1ccccc1)C(=O)N[C@@H](CC(C)C)C(=O)[C@@]1(C)CO1`, for which the Potency was 0.0928 µM (active).
Next, `CNC(=O)c1cc(Oc2ccc(NC(=O)Nc3ccc(Cl)c(C(F)(F)F)c3)cc2)ccn1`: 23.3 µM (active); `COc1cc([C@@H]2c3cc4c(cc3[C@H](O)[C@H]3COC(=O)[C@H]23)OCO4)cc(OC)c1OC`: 0.0522 µM (active); `Nc1nc(F)nc2c1ncn2[C@@H]1O[C@H](CO)[C@@H](O)[C@@H]1O`: 14.7 µM (active) and 414 nM (active).
Regarding `CS(=O)(=O)c1ccc([C@@H](O)[C@@H](CO)NC(=O)C(Cl)Cl)cc1`, the Potency result was “inactive”.
As for `COc1ccc(-c2ccc3cc(C(=O)O)ccc3c2)cc1C12CC3CC(CC(C3)C1)C2`, the figure is 7.37 µM (active).
For the molecule `CCC(=O)O[C@]1(C(=O)CCl)[C@@H](C)C[C@H]2[C@@H]3CCC4=CC(=O)C=C[C@]4(C)[C@@]3(F)[C@@H](O)C[C@@]21C`, the Potency result is “inactive”.
For `CC(C)(C)C(=O)OCOP(=O)(COCCn1cnc2c(N)ncnc21)OCOC(=O)C(C)(C)C`, the Potency is 3.69 µM (active).
Regarding `COc1nc(N)nc2c1ncn2[C@@H]1O[C@H](CO)[C@@H](O)[C@@H]1O`, the Potency was 18.5 µM (active).
In the case of `COC(=O)Nc1nc2ccc(S(=O)c3ccccc3)cc2[nH]1` (stereo unspecified), the Potency was 2.08 µM (active).
As for `COc1cc2c(Nc3ccc(Br)cc3F)ncnc2cc1OCC1CCN(C)CC1`, the entry is “inactive”.
Next, `Nc1nc(N)nc(-c2cc(Cl)ccc2Cl)n1`: “inactive”; `O=NN(CCCl)C(=O)NC1CCCCC1`: “inactive”; `COC(=O)Nc1nc2ccc(Sc3ccccc3)cc2[nH]1`: 1.85 µM (active).
As for `CN1CCCC(n2nc(Cc3ccc(Cl)cc3)c3ccccc3c2=O)CC1` (stereo unspecified), the figure is 23.3 µM (active); as for `CNCC[C@H](Oc1cccc2ccccc12)c1cccs1`, “inactive”.
For the molecule `CCOC(=O)c1ccc(C#Cc2ccc3c(c2)C(C)(C)CCS3)nc1`, the Potency result is “inactive”.
Take `CCc1c2c(nc3ccc(OC(=O)N4CCC(N5CCCCC5)CC4)cc13)-c1cc3c(c(=O)n1C2)COC(=O)[C@]3(O)CC`: the Potency was 0.928 µM (active).
With `Oc1c(Cl)cc(Cl)c2cccnc12`, the Potency was 18.5 µM (active).
For `Cc1cccc(N(C)C(=S)Oc2ccc3ccccc3c2)c1`, the Potency result was “inactive”.
Turning to `COc1cc(NCc2ccc3nc(N)nc(N)c3c2C)cc(OC)c1OC`, the Potency was 2.61 µM (active).
Regarding `CC(C)(C#N)c1cc(Cn2cncn2)cc(C(C)(C)C#N)c1`, the Potency entry is “inactive”.
